Measurements as given in PubChem BioAssay AID1159580 (chemical genetic matrix, 2015).
The whole screen tested about 5,500 compounds, of which about 2,000 (36%) were called active. Inconclusive results (about 18%) are left out. No stated cut-off is given here; in the data, active means normalized growth mostly below about 0.91 (no sharp cut-off); inconclusive means no clear call, values can overlap the other calls; inactive means mostly above about 0.92. This is one part of the list.

Experiment: chemical genetic growth profiling, strain panel (AID 1159580);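 further: tested at 20 µM; growth read once vehicle control cultures reached saturation at 30 °C; 1 = growth at the plate median or of vehicle wells; lower values mean less growth of the strain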
Details: growth OD

Measured: normalized growth

Nc1ccn(C2O[C@H](CO)[C@@H](O)[C@H]2O)c(=O)n1 (some centres undefined)
inactive: S. cerevisiae deletion strains, locus YJR075W, strain HOC1, active compounds read low 1.02 | S. cerevisiae deletion strains, locus YKL009W, strain mrt4, active compounds read low 1.04 | S. cerevisiae deletion strains, locus YKL068W, active compounds read low 1 | S. cerevisiae deletion strains, locus YKL085W, strain MDH1 (second series), active compounds read low 1 | S. cerevisiae deletion strains, locus YKL085W, strain MDH1, active compounds read low 1 | S. cerevisiae deletion strains, locus YKL160W, strain elf1, active compounds read low 0.994 | S. cerevisiae deletion strains, locus YKL190W, strain CNB1, active compounds read low 0.989 | S. cerevisiae deletion strains, locus YKR001C, strain vps1, active compounds read low 1.03 | S. cerevisiae deletion strains, locus YKR026C, strain gcn3, active compounds read low 1 | S. cerevisiae deletion strains, locus YKR091W, strain srl3, active compounds read low 0.986 | S. cerevisiae deletion strains, locus YLL001W, strain dnm1, active compounds read low 0.989 | S. cerevisiae deletion strains, locus YLL026W, active compounds read low 0.994 | S. cerevisiae deletion strains, locus YLL041C, strain sdh2, active compounds read low 0.987 | S. cerevisiae deletion strains, locus YLR027C, strain aat2, active compounds read low 0.984 | S. cerevisiae deletion strains, locus YLR039C, strain RIC1, active compounds read low 1.01 | S. cerevisiae deletion strains, locus YLR058C, strain SHM2, active compounds read low 0.998 | S. cerevisiae deletion strains, locus YLR102C, strain apc9, active compounds read low 1.01 | S. cerevisiae deletion strains, locus YLR113W, strain HOG1, active compounds read low 1.01 | S. cerevisiae deletion strains, locus YLR221C, strain rsa3, active compounds read low 1 | S. cerevisiae deletion strains, locus YLR258W, strain gsy2, active compounds read low 1 | S. cerevisiae deletion strains, locus YLR262C, strain YPT6 (second series), active compounds read low 0.992 | S. cerevisiae deletion strains, locus YLR262C, strain YPT6, active compounds read low 1.05 | S. cerevisiae deletion strains, locus YLR268W, strain sec22, active compounds read low 1.05 | S. cerevisiae deletion strains, locus YLR320W, strain mms22, active compounds read low 0.995 | S. cerevisiae deletion strains, locus YLR330W, strain CHS5, active compounds read low 0.986 | S. cerevisiae deletion strains, locus YLR342W, strain FKS1 (second series), active compounds read low 1.02 | S. cerevisiae deletion strains, locus YLR342W, strain FKS1, active compounds read low 0.995 | S. cerevisiae deletion strains, locus YLR357W, strain rsc2, active compounds read low 0.964 | S. cerevisiae deletion strains, locus YLR370C, strain arc18, active compounds read low 0.998 | S. cerevisiae deletion strains, locus YLR371W, strain rom2, active compounds read low 1.01 | S. cerevisiae deletion strains, locus YLR384C, strain iki3, active compounds read low 1 | S. cerevisiae deletion strains, locus YLR418C, strain cdc73, active compounds read low 1.01 | S. cerevisiae deletion strains, locus YML016C, strain PPZ1, active compounds read low 1 | S. cerevisiae deletion strains, locus YML032C, strain rad52, active compounds read low 0.993 | S. cerevisiae deletion strains, locus YML120C, strain ndi1, active compounds read low 0.979 | S. cerevisiae deletion strains, locus YML124C, strain tub3, active compounds read low 1.01 | S. cerevisiae deletion strains, locus YMR058W, strain fet3, active compounds read low 0.983 | S. cerevisiae deletion strains, locus YMR078C, strain ctf18, active compounds read low 1.02 | S. cerevisiae deletion strains, locus YMR125W, strain sto1, active compounds read low 0.973 | S. cerevisiae deletion strains, locus YMR129W, active compounds read low 0.991 | S. cerevisiae deletion strains, locus YMR205C, strain PFK2, active compounds read low 0.998 | S. cerevisiae deletion strains, locus YMR223W, strain ubp8, active compounds read low 1.02 | S. cerevisiae deletion strains, locus YMR231W, strain pep5, active compounds read low 0.979 | S. cerevisiae deletion strains, locus YMR307W, strain GAS1, active compounds read low 1.05 | S. cerevisiae deletion strains, locus YNL067W, strain RPL9B, active compounds read low 1.03 | S. cerevisiae deletion strains, locus YNL071W, strain lat1, active compounds read low 0.983 | S. cerevisiae deletion strains, locus YNL128W, strain TEP1, active compounds read low 1.01 | S. cerevisiae deletion strains, locus YNL153C, strain GIM3, active compounds read low 1.03 | S. cerevisiae deletion strains, locus YNL183C, strain NPR1, active compounds read low 0.933 | S. cerevisiae deletion strains, locus YNL209W, strain ssb2, active compounds read low 0.992 | S. cerevisiae deletion strains, locus YNL233W, strain BNI4, active compounds read low 1.05 | S. cerevisiae deletion strains, locus YNL248C, strain rpa49, active compounds read low 0.984 | S. cerevisiae deletion strains, locus YNL250W, strain rad50, active compounds read low 1 | S. cerevisiae deletion strains, locus YNL271C, strain bni1, active compounds read low 1.01 | S. cerevisiae deletion strains, locus YNL298W, strain CLA4, active compounds read low 1 | S. cerevisiae deletion strains, locus YNL307C, strain MCK1, active compounds read low 1.02 | S. cerevisiae deletion strains, locus YNL322C, strain KRE1 (second series), active compounds read low 1.01 | S. cerevisiae deletion strains, locus YNR049C, strain mso1, active compounds read low 0.985 | S. cerevisiae deletion strains, locus YNR052C, strain pop2, active compounds read low 1.01 | S. cerevisiae deletion strains, locus YOL006C, strain TOP1, active compounds read low 1.09 | S. cerevisiae deletion strains, locus YOL012C, strain htz1 0.74 | S. cerevisiae deletion strains, locus YOL147C, strain pex11, active compounds read low 1 | S. cerevisiae deletion strains, locus YOR001W, strain rrp6, active compounds read low 0.98 | S. cerevisiae deletion strains, locus YOR061W, strain CKA2, active compounds read low 1.01 | S. cerevisiae deletion strains, locus YOR069W, strain VPS5, active compounds read low 1.01 | S. cerevisiae deletion strains, locus YOR070C, strain gyp1, active compounds read low 1 | S. cerevisiae deletion strains, locus YOR080W, strain dia2, active compounds read low 1 | S. cerevisiae deletion strains, locus YOR083W, strain WHI5, active compounds read low 0.992 | S. cerevisiae deletion strains, locus YOR106W, strain vam3, active compounds read low 1.02 | S. cerevisiae deletion strains, locus YOR136W, strain idh2, active compounds read low 1.01 | S. cerevisiae deletion strains, locus YOR144C, strain elg1, active compounds read low 1.01 | S. cerevisiae deletion strains, locus YOR184W, strain ser1, active compounds read low 1.02 | S. cerevisiae deletion strains, locus YOR231W, strain MKK1, active compounds read low 0.997 | S. cerevisiae deletion strains, locus YOR265W, strain rbl2, active compounds read low 0.988 | S. cerevisiae deletion strains, locus YOR270C, strain vph1, active compounds read low 0.956 | S. cerevisiae deletion strains, locus YOR290C, strain snf2, active compounds read low 0.989 | S. cerevisiae deletion strains, locus YOR316C, strain cot1, active compounds read low 1.01 | S. cerevisiae deletion strains, locus YPL051W, strain arl3, active compounds read low 1 | S. cerevisiae deletion strains, locus YPL055C, strain LGE1, active compounds read low 1.01 | S. cerevisiae deletion strains, locus YPL078C, strain atp4, active compounds read low 0.993 | S. cerevisiae deletion strains, locus YPL106C, strain sse1, active compounds read low 0.992 | S. cerevisiae deletion strains, locus YPL240C, strain hsp82, active compounds read low 1 | S. cerevisiae deletion strains, locus YPL256C, strain CLN2, active compounds read low 1 | S. cerevisiae deletion strains, locus YPR119W, strain clb2, active compounds read low 0.996 | S. cerevisiae deletion strains, locus YPR141C, strain kar3, active compounds read low 1.01 | S. cerevisiae deletion strains, locus YPR163C, strain tif3, active compounds read low 1.01 | S. cerevisiae deletion strains, locus YPR167C, strain met16, active compounds read low 1.01 | S. cerevisiae deletion strains, strain wtn01, active compounds read low 1.05 | S. cerevisiae strains, strain wild type, active compounds read low 0.98
